# Only some compounds are listed: those with a hit (about 6.9% of all), similar ones and a draw of the others.
# MPTP block = inhibitors of mitochondrial permeability transition pore; AID 602449; isolated mouse mitochondria, Ca2+ swelling absorbance, 30 min; inhibition, % at 10 µM; 1.4% of 360,000 active;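 active means inhibition of 50% or more, scaled per plate between neutral and stimulator controls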
# Beta apoptosis = blocks beta cell apoptosis | INS-1E cytokine-induced death, ATP luminescence, 48 h; percent of positive-control rescue, neutral wells zero | protection from apoptosis, % (concentration not given with the values) | 0.8% of 300,000 active;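 active means Every replicate reaches about 75%, or at least half do and their mean reaches it too, limit read from the data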;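 further: higher means more ATP so stronger rescue from cytokine killing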
# GRIN3A LBD mod = modulates the human NR3A ligand-binding domain; NR3A LBD differential scanning fluorimetry, Tm shift; 0% = protein alone, 100% = glycine-bound protein; Tm shift relative to glycine control, % at 25 µM; 2.5% of 340,000 active; AID 1259313;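 active means melting temperature shift of at least 10% of the positive control shift, at one fixed dose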
# CSC inhib = blocks cancer stem cells. 1.1% of 300,000 active. cancer stem cell-like cells viability, luminescence. inhibition, % at 7.5 µM. AID 2717; in the data active means inhibition above about 75%; tested in HMLE shEcad cells
# Mdm2 MdmX PPI = disrupts the human Mdm2-MdmX interaction; SaOS-2 split-luciferase Mdm2/MdmX complementation, luminescence; 3% of 330,000 active; inhibition, % at 8 µM;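 active means inhibition of at least 50% at 8 µM in the primary screen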
# SKKanGAS inh = inhibitors of SKKanGAS S. pyogenes growth in kanamycin (SK-promoter or general growth effect) | BacTiter-Glo, 6 h | inhibition, % at 7.5 µM | 1.3% of 300,000 active | AID 1662;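 active means mean replicate score, as percent of positive control median, at least 50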;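 further: strain carries kanamycin resistance gene driven by streptokinase promoter and grows in 40 µg/ml kanamycin; loss of luminescence reflects streptokinase promoter inhibition or plain growth inhibition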
# Hits are given with their value; n = inactive; x = no result shown.
SMILES,MPTP block,Beta apoptosis,GRIN3A LBD mod,CSC inhib,Mdm2 MdmX PPI,SKKanGAS inh
O=C(Nc1ccc(OCc2ccccc2)cc1)Nc1cccnc1,n,n,14.6,n,n,n
Cc1ccc(N2C(=O)N(Cc3ccccc3C)c3ccccc3S2(=O)=O)cc1,n,n,n,n,n,n
COC(=O)c1cccc(NC(=S)Nc2cc(Cl)ccc2OC)c1,n,n,n,n,n,n
CC(C)=CCc1c2c(c3occ(-c4ccc(O)c(O)c4)c(=O)c3c1O)C=CC(C)(C)O2,n,x,26.8,x,x,x
Cn1c(N)c(C(=O)COC(=O)/C=C/c2ccc(Cl)c(Cl)c2)c(=O)n(C)c1=O,n,n,17,n,n,x
O=C(NNc1c2ccccc2nc2ccccc12)c1ccccc1Cl,n,n,n,n,n,n
Cc1ccc(NC(=O)C2SC(=Nc3ccccc3)C(C(=O)Nc3ccc(Cl)cc3)=C2N)cc1 (configuration not stated),n,x,17,x,x,x
CCOC(=O)c1cnc(-n2nc(C)cc2C)nc1Nc1cccc(C(=O)O)c1,n,n,n,n,n,n
O=[N+]([O-])c1ccc2c(c1)-c1ccccc1C2O (configuration not stated),n,x,x,x,x,x
Fc1ccccc1-c1nc(NCc2ccccc2)c2ccccc2n1,n,n,n,n,n,n
O=C(CSc1nc2ccccc2c(=O)n1Cc1ccccc1)Nc1ccc(Br)cc1C(=O)O,n,n,n,n,n,52
Cc1cc(C(=O)N/N=C/c2cc(Br)cc(Br)c2OC(=O)c2ccccc2)n[nH]1,x,94.4,x,x,n,n
CN(C)c1ccc(C(c2ccc(N(C)C)cc2)C(O)c2ccccc2)cc1 (configuration not stated),n,x,n,x,x,x
COc1ccc(/C=N/Nc2nc(NCc3ccco3)nc(Nc3ccc(OC)cc3)n2)cc1,n,n,18,n,n,n
NS(=O)(=O)c1ccc(NC(=O)COC(=O)c2cn(-c3ccccc3)nc2-c2ccc(F)cc2)cc1,n,n,16.5,n,n,n
Cc1ccccc1OCC(=O)Nc1ccccc1NC(=O)c1ccco1,n,x,n,n,n,n
O=C(Nc1ccc2oc(-c3ccccc3Cl)nc2c1)c1cncc(Br)c1,n,x,12,n,n,n
Cc1cccc(Nc2nnc(SCC(=O)c3ccc(O)cc3O)s2)c1,n,n,33,n,n,n
O=C(NCc1ccc(Cl)cc1)Nc1ccc(F)cc1,n,n,n,n,n,n
COc1ccc(CCN2C(=O)C(Oc3ccccc3)C2c2ccc3c(c2)OCO3)cc1 (configuration not stated),n,n,12,n,n,n
CCOc1cc(/C=C(\C#N)c2nc3ccccc3[nH]2)ccc1OC(C)C(=O)O (configuration not stated),n,n,n,n,n,n
COC(=O)c1ccccc1NC(=O)CCCCCn1nnc2ccccc2c1=O,n,n,n,n,n,n
COc1ccc(NC(=O)Cc2csc(NC(=O)Nc3ccccc3OC)n2)cc1,n,x,x,x,x,x
COc1ccc(CCNc2ccc(C(CC(N)=O)NC(=O)c3cc(OC)ccc3OC)cc2[N+](=O)[O-])cc1 (configuration not stated),n,n,42.3,n,n,n
CC(=O)c1sc(NC(=O)c2ccccc2F)nc1-c1ccccc1,n,n,n,n,n,n
SMILES,MPTP block,Beta apoptosis,GRIN3A LBD mod,CSC inhib,Mdm2 MdmX PPI,SKKanGAS inh
CCOC(=O)CN(c1ccccc1C)S(=O)(=O)c1ccc(Cl)cc1,n,n,n,n,n,n
Cc1ccc(-c2cc(-c3ccc(F)cc3)n[nH]2)c(O)c1,n,n,12,n,n,n
O=C(NC(=S)Nc1nc(-c2ccccc2)cs1)c1cccnc1,n,n,n,n,n,n
O=C(C1CCCO1)N1N=C(c2ccc(Br)cc2)CC1c1ccco1 (configuration not stated),n,n,15.5,n,n,n
CC(C)=CCc1c2c(c3occ(-c4ccc(O)cc4)c(=O)c3c1O)C=CC(C)(C)O2,n,n,25.1,n,n,111.0
CCOc1ccc(Oc2nc(NCC(C)C)nc(OC)n2)nn1,n,n,n,n,n,n
Cc1nc2ccccc2n1/N=C/c1ccc([N+](=O)[O-])s1,n,109,n,n,n,92
COc1ccc(NC(=O)N2CCCC(c3nc(-c4ccc(C(C)C)cc4)no3)C2)cc1 (configuration not stated),n,n,n,95.9,n,n
O=c1c2cc(-c3ccccc3)sc2nc2n1CCC2,x,n,x,n,n,50
O=C(CSc1nnc(SCc2cccc3ccccc23)s1)N/N=C/c1c[nH]c2ccccc12,n,n,22.4,n,n,n
CN(CC(=O)NC1CC(C)(C)NC(C)(C)C1)S(=O)(=O)c1ccc(Br)cc1,n,n,13,n,n,n

# Bioassay records deposited in PubChem BioAssay by several laboratories.
